± gives the standard deviation of the averaged measurements. The full ranking holds about 25,000 sequences; the median of “ln(normalized median fluorescence intensity)” is about 8.6, and the highest 2% start at about 10. The sample holds the highest values, similar sequences and a random draw of the others, so the mix is not that of the screen.
tested on: PfAP2-EXP AP2 domain (GST-tagged); assay: gcPBM binding intensity (ln(normalized median fluorescence intensity)); higher = stronger DNA binding
In short: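 In this array assay, P. falciparum DNA-binding domains with a GST tag, expressed in E. coli, were applied for 1 h to primer-extended double-stranded 36-bp intergenic genomic probes and negative controls on an Agilent 4 × 180k array. Bound protein was visualised with Alexa488 anti-GST antibody at 488 nm. Binding intensity is the highest Masliner-normalised natural-log median intensity across replicate spots of either probe orientation.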

| Sequence | gcPBM binding intensity (ln) |
| --- | --- |
| AAAAGGAACGGACACACACACATATATATATATATA [CACACA_site5894] | 10.2 ± 0.49 |
| TTAAAGGGAATGTATACACACGTTTCTCTATGTTAT [CACACA_site4793] | 8.59 ± 0.31 |
| TAATATCATTTATGTAGTACTATAACAAGAACTATA [XGTACX_site3618] | 8.33 ± 0.35 |
| TTTTTATATATATTCTCACACACTTTTTATTTTAAC [CACACA_site657] | 8.7 ± 0.46 |
| TATAAATATATATATACACACACATACACAAAAAAA [CACACA_site9191] | 8.96 ± 0.54 |
| ATATATATTATAATCTGTACATAAATATATAATAAA [XGTACX_site5425] | 8.39 ± 0.33 |
| AATAAATTAATTTTGGGTACATATATATATATATAT [XGTACX_site3807] | 10.2 ± 0.23 |
| AGGATACACAGACACACACACATATATATATATATA [CACACA_site907] | 10 ± 0.45 |
| CAACACTTAGATTTTAAGTTCACTGGTTAATATATA [CACACA_negctrl_site707] | 8.12 ± 0.4 |
| TATATATATATATATATACACACTTGTGCAGAATAT [CACACA_site2216] | 10.2 ± 0.41 |
| TGCATTTATATCTTCACACATATATATATATATATA [CACACA_site4516] | 10.2 ± 0.42 |
| ATAATAAAATAAATCACACATAATATAATGTAATAT [CACACA_site6144] | 8.44 ± 0.3 |
| AAAATAATTGTTTACACACCCATTTGTAATTTTACC [CACACA_site3614] | 8.54 ± 0.37 |
| AAATTATATCCCCTTTGTACTTACAGATCTTTATAC [XGTACX_site8163] | 8.77 ± 0.51 |
| TTACATATTATACGAAGTACGTACAAATACTTATAT [XGTACX_site8598] | 8.6 ± 0.26 |
| ACATATTAATTATAAAGTACATATATATATATATAT [XGTACX_site4540] | 10.3 ± 0.18 |
| AATTGAAAAGAATGAAGTACACATTTGATGATACAT [XGTACX_site5182] | 8.62 ± 0.33 |
| TATAAATAAAAACACACACACATATATATATATATA [CACACA_site2319] | 10.1 ± 0.32 |
| ATGATTTGTCTGAAATGTACATATATATATATATAT [XGTACX_site5247] | 10.3 ± 0.47 |
| ATATATATATATATATGTACATATATCTACATATAT [XGTACX_site7588] | 10.2 ± 0.14 |
| TACAATTCGTAATACACACACATATAAATAAATATT [CACACA_site7720] | 8.44 ± 0.38 |
| ACAAATAAGTTTTATACACACATATAAGTAAATACA [CACACA_site4157] | 8.57 ± 0.29 |
| TATTTATGTTCATATAAACACACGTAAAATTCAAGG [CACACA_site1538] | 8.62 ± 0.39 |

| Sequence | gcPBM binding intensity (ln) |
| --- | --- |
| AATACAATATAAAGGTGTACATATATATATATATAT [XGTACX_site68] | 10.1 ± 0.48 |
| AATATAAACACAAACACACACATATAGATTTATATA [CACACA_site6263] | 8.55 ± 0.38 |
| ATTATTGTTTATTGATTTTTGTTAAAATAGGAAATT [GTGCAC_negctrl_site181] | 8.37 ± 0.4 |
| CATATAAATAAACACACACACACATATATATATATA [CACACA_site5309] | 10.2 ± 0.29 |
| ATTTATTGACTATTTACACACATATTTATTATAATA [CACACA_site1624] | 8.9 ± 0.52 |
| ATAAATAAGATATATACACACATATCTATACATATT [CACACA_site6369] | 8.28 ± 0.49 |
| TATATATATATATAAGTGCATATAAAAATCGTTCGT | 10.3 ± 0.18 |
| TAGAAATATATTTATTGTACATTGTATATATTATAT [XGTACX_site7584] | 8.35 ± 0.48 |
| ATATATCATGAACCTTGTACGTATATATATATATAT [XGTACX_site239] | 10.2 ± 0.23 |
| TTATTATATAAAATAAATAACAAAAAAAATAAAATA [GTGCAC_negctrl_site548] | 8.45 ± 0.43 |
| CATATGTATTTATTCACACATATATATATATATATA [CACACA_site4207] | 10.2 ± 0.4 |
| TAATTAAGAATATATAGTACATAGTTGAAAAACTTT [XGTACX_site6359] | 8.41 ± 0.33 |
| ATAAATAATATAAATACACACTAAAAAAAATATATA [CACACA_site4456] | 8.62 ± 0.54 |
| AGTATATTAATATAATGTACAAACGTTTATTTTGTA [XGTACX_site5980] | 8.59 ± 0.42 |
| AAATAATAAATTATAACACACATATATATATATATA [CACACA_site4045] | 10 ± 0.47 |
| TTATTTTATTTTTTTGTGCACATATATATTTATAAA [GTGCAC_site9615] | 9.15 ± 0.21 |
| TTGTAATATCTTGTCACACATATATATATATATATA [CACACA_site4937] | 10.2 ± 0.57 |
| TATATATATATAATAGTGCATAAATAAATATATAAA | 9.65 ± 0.057 |
| TAATTATTTTCGGTACGTACTAATGTATATATAATT [XGTACX_site3895] | 8.67 ± 0.42 |
| ATGGAATAATCACGTACACACAAGAAAAAAAAAAAT [CACACA_site527] | 8.8 ± 0.56 |
| TTCAAAATAAAAAATTCACACACATATATATATATA [CACACA_site8653] | 10 ± 0.45 |
| AGGTAGTTCTGTATCACACACATATAAATATAAATA [CACACA_site7110] | 8.48 ± 0.4 |
| TTTTTTTTTTTTTTTTGTACATAAATTTTTATTAGA [XGTACX_site6409] | 8.17 ± 0.35 |

| Sequence | gcPBM binding intensity (ln) |
| --- | --- |
| TTATTGTAAATATATGCATGTGCAAAATGAAAAAAA [TGCATGCA_site399] | 9.07 ± 0.18 |
| ATTATATATAATATAGTGCATGTAAAAAATAAAACA | 9.23 ± 0.33 |
| TTTTAAACAAGACACACACACATATATATATATATA [CACACA_site925] | 10.2 ± 0.35 |
| GAATTAATTTTAAAACGTACATGGGTGTATTTACAC [XGTACX_site5939] | 8.86 ± 0.3 |
| AATGTATATATGTAATGTACATATGTAATGTATATA [XGTACX_site6509] | 8.62 ± 0.46 |
| TAATATTCAATTATACGTACACATATATATATATAT [XGTACX_site4245] | 10.2 ± 0.2 |
| TATATATATATATATACATGCATTTCTCATGTACAT [TGCATGCA_site621] | 10.2 ± 0.33 |
| ATGGTCTGTTAAAGATGTACTTTTTAAAAATAAACG [XGTACX_site2583] | 8.48 ± 0.25 |
| CCCCCCCACGGACACACACACATACATACCACATAT [CACACA_site5303] | 10.3 ± 0.19 |
| TTATATTATATATATGTGCACATTTTTAAACTTGGA | 8.71 ± 0.27 |
| TATATATATAAACACACACACACATATATATATATT [CACACA_site8814] | 9.02 ± 0.23 |
| AACAGATAATATAAAAAAAAAAAAAAAAATAATTAA [GTGCAC_negctrl_site69] | 8.07 ± 0.53 |
| GTTTTTATCATATCATGTACGTATTTTATTTTTTTT [XGTACX_site8643] | 9.03 ± 0.32 |
| ATATATATATATATAAAGTGAAGTATGAGGGAAATA [XGTACX_negctrl_site497] | 10.1 ± 0.3 |
| ATAATATAGAAACACACACACATATATATATACATT [CACACA_site555] | 8.71 ± 0.29 |
| GTGAAATGGAAAAAAAGTACAGATTACATAAGTATT [XGTACX_site6355] | 8.64 ± 0.42 |
| AAATGTACAGGACGCACACACATATATATATATATA [CACACA_site3674] | 10.4 ± 0.81 |
| ATAGGTAATAATAATACACACGGTGAAATATAGATG [CACACA_site9336] | 8.88 ± 0.47 |
| ATAAAAAAATCAGACACACACACGTAAACACATACA [CACACA_site5529] | 8.76 ± 0.57 |
| ATTTAGAAAAATAAAACACACATATAGATGTAAATA [CACACA_site7853] | 8.57 ± 0.58 |
| AAAAAATAAATAAATACACACAAATATATATATATA [CACACA_site2543] | 10.2 ± 0.071 |
| ATATTTAAATGGATCACACATATATATATATATATA [CACACA_site5255] | 10.3 ± 0.3 |
| TAATCATTTTTAAATTGTACAATTTATATAATAAGT [XGTACX_site6081] | 8.5 ± 0.26 |

| Sequence | gcPBM binding intensity (ln) |
| --- | --- |
| GTACATACATAAAACACACACATATATATATATATA [CACACA_site1826] | 10.2 ± 0.75 |
| AAAAAAAAAAAAAAAGTGCATATATAAATATTGTAT [GTGCAC_site9459] | 8.62 ± 0.3 |
| ATAAAAAGGAAACACACACACACACCCATATATATA [CACACA_site904] | 8.73 ± 0.44 |
| TATATGTAAATGGACACACACATATATATATATATA [CACACA_site3659] | 10.1 ± 0.36 |
| AAAAATAAAAGGTGTGCACACAAAAATATATATATA [CACACA_site8507] | 9.74 |
| GTGTAGTTAAAAAAAAGTACAGATTTTTTTTTTTTT [XGTACX_site849] | 8.43 ± 0.092 |
| AAATATATTATAAATTGTACGTTTATATATATTATT [XGTACX_site5110] | 8.29 ± 0.37 |
| AAAAAAAAAAAAATGTAATTTTTTAATTATTTATAT [GTGCAC_negctrl_site436] | 7.96 ± 0.43 |
| TTTGAAATGATATATAAACACACATATATATATATA [CACACA_site9170] | 10.3 ± 0.4 |
| ATTAATTATGTATTTCAACAAAGAAGTGTTATATAT [GTGCAC_negctrl_site215] | 8.49 ± 0.35 |
| AAAGGATACAGACACACACACACATATATATATATA [CACACA_site906] | 10.1 ± 0.4 |
| TACTTTATATAAAGATCAAAAAATAAATAATTATAA [TGCATGCA_negctrl_site446] | 8.45 ± 0.21 |
| GTAATTTTGAGATGATGTACATATTTTTTCCTTGTC [XGTACX_site4103] | 8.78 ± 0.47 |
| ATATATATCTTTTGTGTGCACATATATATAATATAT | 8.97 ± 0.24 |
| TTTAAGATTTTGTAATGTACATATATACATATATAT [XGTACX_site399] | 8.45 ± 0.33 |
| GAAAAAAAAAAAAATACACACAAATTGGTATATAAT [CACACA_site4369] | 8.41 ± 0.39 |
| TATATATATATAAAGGTGCATATCTTTACGTATGTC [GTGCAC_site9665] | 9.99 ± 0.11 |
| TATATGGAGAGATATGCACACTGTATGAATGCCCCC [CACACA_site8853] | 10.3 ± 0.33 |
| AATATATATATTAAATGTACATTACATAATTATATA [XGTACX_site3450] | 8.54 ± 0.43 |
| TATATATATAATATATGTACATATTAATTATGTATA [XGTACX_site5366] | 8.79 ± 0.13 |
| ATAAATCTACACCGCACACAAAAACAACAAATATTA [CACACA_site5396] | 8.64 ± 0.58 |
